# Pf apPOL inh = Pf-apPOL DNA polymerase inhibition. AID 1794808. inhibition, % at 10 µM. 210,000 compounds, 0.25% hits. Recombinant Pf-apPOL, molecular beacon fluorescence, 1.5 h
# mHTT CaM bind = disrupts binding of mutant huntingtin to calmodulin | AlphaScreen His-mHTT/GST-CaM binding, luminescence | inhibition, % at 15 µM | 190,000 compounds, 3.6% hits;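 note: 0% = both proteins with DMSO and 100% = one protein alone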
# An asterisk follows results filed as active; i = inactive; x = not tested or not shown. Sampled rows, rich in hits. Any-hit rate of the full collection: about 3.5%. Cut-off read from the data, not from the text of the source: active = inhibition above about 50%; inactive = the rest.
SMILES,Pf apPOL inh,mHTT CaM bind
COc1cc(/C=C2/SC(=N)NC2=O)ccc1OCc1ccccc1,1,28
CC[C@@H]1C(c2cccc(C)c2)=NN(c2ccc(Br)cc2)[C@H]1C(=O)N1CCOC1=O,2,66*
COc1cccc(C(=O)N2CCN(c3ccc(-c4ccccn4)nn3)CC2)c1OC,-4,100*
O=C(NC(Nc1ccc([N+](=O)[O-])cc1)C(Cl)(Cl)Cl)c1ccccc1 (centres undefined),-8,44
Cc1cccc(-n2ccnc2SCC(=O)Nc2cccc(C(F)(F)F)c2)c1C,-8,17
Cc1ccc(OCCNC(C)(C)C)cc1,-2,-8
COc1cccc(C2Nc3ccccc3C(=O)N2c2ccc(NC(C)=O)cc2)c1 (centres undefined),-4,4
Cc1ccc2c(c1)NC(=O)C(C(=O)Nc1ccc(F)cc1)O2 (centres undefined),3,-16
CCOc1cc(C=C2C(=O)c3ccccc3C2=O)ccc1OC(C)C(=O)O (centres undefined),-4,16
O=C(c1ccco1)N1CCCC(c2ccnc(Nc3ccccc3F)n2)C1 (centres undefined),1,56*
NC(=S)N/N=C/c1c2ccccc2cc2ccccc12,x,i
CSC(N)=C(C#N)C(C)=O,-24,x
COc1cc2c(cc1OC)C(COc1ccc(F)cc1)N(C(=O)c1ccccc1OC)CC2 (centres undefined),-4,81*
CCc1ccc2c(c1)C1(NN=C(c3ccc(C)cc3)S1)C(=O)N2 (centres undefined),2,100*
CC(=O)N1CC(C(=O)NCc2ccccn2)CCC1c1ccc(F)c(C)c1 (centres undefined),-15,80*
Cn1nc(C(=O)N2CCc3[nH]nc(-c4ccccc4)c3C2)c2ccccc21,-6,87*
COc1ccc(-c2nnc(NC(=O)c3ccc(S(=O)(=O)N4CCOCC4)cc3)o2)c(OC)c1,6,54*
O=C(c1ccccc1)N1CCN(c2ccc([N+](=O)[O-])cc2Cl)CC1,-1,4
Cc1ccnc(NS(=O)(=O)c2ccc(C(C)(C)C)cc2)c1,-2,100*
CCCC1c2ccc(C)n2CCN1C(=O)Nc1ccc(Cl)cc1 (centres undefined),-4,51*
COc1ccc(Br)cc1CNC(=O)c1cnn2c3c(cnc12)CCCCCC3,2,-3
CC(=O)NCC(=O)NC(C(=O)Nc1ccc2c(c1)OCO2)c1ccc(C)cc1 (centres undefined),-4,5
CCOc1ccc(N2CCN(C(=O)C(C)C)C(C)C2=O)cc1 (centres undefined),-3,-1
O=C(O)CCCN1C(=O)C(=CC=Cc2ccccc2)SC1=S,-75,25
CCCCOc1ccc(NC(=O)CSc2cccc3cccnc23)cc1,1,8
SMILES,Pf apPOL inh,mHTT CaM bind
CC(=O)Nc1ccc(Nc2nnc(-c3ccc(O)cc3)c3ccccc23)cc1,-71,33
O=C(Nc1ccc(Cl)cn1)C1CCCCC1,-3,0
OC(CNC1CCCC1)Cn1c2ccccc2c2ccccc21 (centres undefined),-2,6
CCOc1ccc(Nc2nc(-c3ccc(OC)c(F)c3)cs2)cc1,-4,32
Cc1ccc2[nH]c3c(c2c1)CC(NC(=O)Cc1ccccc1C)CC3 (centres undefined),3,42
COc1cc2c(cc1OC)C(C(=O)N1CCCCC1)C(c1cccnc1)N(C)C2=O (centres undefined),-12,-6
COc1ccc(C2C(C(=O)N(C)c3ccc(Cl)cc3)CC(=O)N2c2ccc(OC)cc2)cc1 (centres undefined),-2,87*
CC(=O)N1CCc2cc(Br)cc(S(=O)(=O)Nc3cc(Cl)ccc3C)c21,-2,12
Cc1ccnc(NC(c2ccc(N(C)C)cc2)c2ccc3cccnc3c2O)c1 (centres undefined),-20,100*
Cn1c(=O)n(C)c2cc(/C=C3\C(=O)NN(c4ccc(Br)cc4)C3=O)ccc21,5,2
CCOc1ccc(N2COc3ccc(F)cc3C2)cc1,2,59*
CC1=NN(C(=O)c2cc(Br)ccc2O)C(O)(c2ccccc2)C1 (centres undefined),-9,98*
Cc1c(Cl)cccc1NC(=O)C(=O)NCc1cccs1,4,2
O=C(NCCN1CCN(C(=O)NCc2ccc(F)cc2)CC1)c1ccc2c(c1)OCO2,-8,-6
CCNC(=O)c1cncc(-c2ccc(F)cc2F)c1,38,5
COc1cccc(CCC(=O)N2CCn3cnnc3C2)c1,-6,0
CCC(C)NC(=O)C1CCCN(S(=O)(=O)N2CCC(C)CC2)C1 (centres undefined),-15,3
O=C(Cn1cnc2ccccc2c1=O)NCCO,-3,-6
CN(C)CCN(C(=O)CCc1ccccc1)c1nc2c(Cl)cccc2s1,2,62*
COc1ccc(C(=O)NC(c2ccc([N+](=O)[O-])cc2)c2cc(Cl)c3cccnc3c2O)cc1 (centres undefined),-12,14
COc1ccccc1CN1CCc2nc(Nc3ccccc3OC)ncc2C1,-1,21
COc1ccc(C=C2Oc3cc(C)cc(O)c3C2=O)c(OC)c1OC,-5,75*
OC(COCCC12CC3CC(CC(C3)C1)C2)CN1CCN(c2ccccc2)CC1 (centres undefined),0,55*
CC(=O)c1ccc(C(=O)N2CCN(c3nc4ccc([N+](=O)[O-])cc4s3)CC2)cc1,-3,8
O=C(Nc1c2c(nn1-c1ccccc1)CSC2)C1CC1,-4,22
SMILES,Pf apPOL inh,mHTT CaM bind
COCCCNC(=O)c1cnn2c(C)c(Cc3ccccc3C)c(C)nc12,-8,42
CC(C)Cc1nc(SCC(=O)Nc2ccccn2)n[nH]1,-7,-1
O=C1Nc2ccc(Br)cc2C12NN=C(c1ccccc1)S2 (centres undefined),0,100*
Cc1cc(N2CCC(C(=O)NCc3ccc4c(c3)OCO4)C2=O)ccc1Cl (centres undefined),-1,7
COc1cc(/C=C2\C(=O)Nc3ccc(Br)cc32)cc([N+](=O)[O-])c1O,0,96*
O=S(=O)(Nc1ccc(SC(F)F)cc1)c1cccc2cccnc12,-3,2
Cc1c(NC(=O)CN2C(=O)c3ccccc3C2=O)cccc1C(=O)O,-2,2
CN1C(=O)NC(c2ccc(O)cc2)C2=C1CN(Cc1cccnc1)C2=O (centres undefined),1,-8
COc1ccc(-c2noc(-c3cccc([N+](=O)[O-])c3)n2)cc1OC,1,6
CCN(CC)c1nc(C)nc2sc(C(=O)Nc3cc(OC)c(OC)c(OC)c3)c(C)c12,-4,51*
CCOc1cc(CN2CCCC2c2cc(C)no2)ccc1OCC(N)=O (centres undefined),-2,3
CCOc1ccc(NC(=O)c2cc(Cl)ccc2Cl)c([N+](=O)[O-])c1,-24,6
O=C(Nc1cccc(Cl)c1)N1CCC2(CC1)Nc1cc(F)ccc1-n1cccc12,1,94*
COc1cccc(/C=C2/C(=O)N(c3ccc(Cl)c(Cl)c3)N=C2C)c1O,-5,60*
CC(C)(C)N=C1Nc2ncccc2NC12CCN(C(=O)c1cc(-c3cccs3)[nH]n1)CC2,-3,57*
Cc1ccnc(NC(=O)c2ccc(C(C)C)cc2)c1,-5,-13

# From PubChem
